The list is not random: actives were taken first. Their share in the collection is about 19%.
IL1B secr inh: blocks inflammasome-driven IL-1 beta release. THP-1 LPS/ATP IL-1B secretion, AlphaLISA, 16 h; stronger effect = lower value. hit rate 4.7% among 360,000. activity change, % at 57.5 µM; in the data active = activity change below about -50%; inconclusive = mostly about -30% to -49%
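THP-1 cells pretreated 1 hr with compounds (up to 57.5 uM final), then stimulated with LPS (250 ng/mL final) plus ATP (1.25 mM final); secreted IL-1B measured by AlphaLISA after 16 hr, decreased signal indicating inhibition.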
DT40 TDP1 CPT: growth inhibition of DT40 Tdp1-/-;hTDP1 cells with camptothecin (screen for TDP1 inhibitors). Potency, µM (highest dose often 46.2 µM), for inactives: top-dose activity change, negative = growth inhibition, actives largely listed as inhibitors. hit rate 12% among 420,000. chicken DT40 Tdp1-/-;hTDP1 cells + 20 nM CPT, ATP luminescence, 48 h; note: potency is the fitted concentration of half-maximal effect; nearly all actives have a fitted effect of over 55% in size
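Cell growth measured by CellTiter-Glo luminescence after a minimum 48 h, 37 C compound exposure with 20 nM CPT in Tdp1-knockout DT40 cells stably expressing hTDP1, seeded 400/well; qHTS titration format.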
HT1080 IDH1KD tx: kills HT-1080 cells with IDH1 knockdown. HT-1080 IDH1 knockdown viability, ATP luminescence, 48 h. Potency, µM (top dose mostly 46.1 µM), inactives show top-dose activity, negative = toxicity, usual class: cytotoxic. hit rate 2% among 360,000. AID 686971;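 note: potency is the fitted concentration of half-maximal effect; 0% = DMSO wells and -100% = cell-free medium wells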
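Using the IDH1-knockdown HT-1080 line run in the same batch and compound series as the NT line, viability after 48 h at 37 °C was determined by CellTiter-Glo luminescence and expressed as % activity.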
DT40 TDP1 no CPT: qHTS for Inhibitors of human tyrosyl-DNA phosphodiesterase 1 (TDP1): qHTS in cells in absence of CPT. DT40 Tdp1-/- hTDP1 cells, no CPT, ATP luminescence, 48 h. AID 686978, 2013. Potency, µM (highest dose often 46.2 µM), inactives show top-dose activity change, negative = growth inhibition, actives largely listed as inhibitors. hit rate 15% among 420,000; note: potency is the fitted concentration of half-maximal effect; nearly all actives have a fitted effect of over 55% in size
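Stably hTDP1-transfected Tdp1-null chicken DT40 cells were treated with library compounds minus camptothecin and grown for at least 48 hr at 37 °C, after which cellular ATP was quantified by luminescence.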
HT1080-NT tox: kills 2HG-producing HT-1080-NT fibrosarcoma cells. HT-1080-NT fibrosarcoma viability, CellTiter-Glo ATP luminescence, 48 h. AID 686970. hit rate 1.6% among 360,000. Potency, µM (titrated, usually from 46.1 µM), inactives show at the top dose activity, negative = less viability, most hits filed as cytotoxic;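 note: NT is the 2HG producing partner of a matched IDH1 knockdown line; potency is the fitted concentration of half-maximal effect; 0% = DMSO-treated cells and -100% = media-only wells without cells; nearly all actives have a fitted effect of over 55% in size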
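Compounds were tested in concentration-response format on HT-1080-NT cells for 48 hours at 37 degrees C. Cell viability came from CellTiter-Glo luminescence; curves were classified by r2, response magnitude and activity.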
* marks the source's active call; other numbers are inactive results; u = inconclusive; x = no result given; ! = not confirmed by another sample; [ ] = dose if it differs, or a comment. Unless noted, calls come from the whole dose curve; as a rule, active = well fitted curve in the direction sought with a large enough effect; inconclusive = small, poorly fitted or top-dose-only effect, or another doubt; inactive = no such curve, though single readings can be large; an effect the other way counts as inactive or inconclusive. Unless noted, % is set by controls: 0 for no effect and ±100 for the full control effect.

SMILES	IL1B secr inh	DT40 TDP1 CPT	HT1080 IDH1KD tx	DT40 TDP1 no CPT	HT1080-NT tox
COc1cccc(C(=O)C2CCCN(Cc3cccc4c3OCO4)C2)c1 (configuration not stated)	4	u	-15%	u	-29%
COc1ccc(OC)c(N2C(=O)NC(=O)/C(=C\c3ccc([N+](=O)[O-])s3)C2=O)c1	u	16µM*	-18%	u	-13%
COc1cccc(NC(=O)N2CCC3(CC2)OCCO3)c1	21	9%	6%	9%	12%
COc1ccc(C2/C=C\CN(C(=O)Oc3ccc(C(F)(F)F)cc3)CC(=O)N2Cc2ccc(F)cc2)cc1 (configuration not stated)	53	u	-3%	u	-10%
C[C@]12CC[C@@H]3c4ccc(OC(=O)N(CCCl)CCCl)cc4CC[C@H]3[C@@H]1CC[C@@H]2OP(=O)(O)O	x	3%	x	-3%	x
CC1(C)C2C[C@@H](O)[C@]3(C)C(CC[C@@]4(C)[C@H](c5ccoc5)C[C@H]5O[C@]543)[C@@]2(C)[C@@H](O)C[C@H]1O (some centres not stated)	x	-18%[9.04 µM]	x	-19%[9.04 µM]	x
CCOC(=O)[C@]12Cc3cc(OC)ccc3[C@H]1N(Cc1ccccc1)C(=O)c1cc(OC)ccc12	9	u	-26%	16µM*	-20%
CCn1c(=O)oc2cc(NC(=O)CCl)ccc21	-100*	12µM*	5.2µM*	15µM*	8.2µM*
COC(=O)c1ccc(N2C(=O)CC(N3CCC(O)(c4ccc(Br)cc4)CC3)C2=O)cc1 (configuration not stated)	18	u	0%	-16%	8%
Cc1ccc(-c2cc(-c3ccccc3)cc(-c3ccccc3)[n+]2-c2ccccc2)cc1	-100*	1.6µM*	12µM*	0.92µM*	u
CCCCCNc1c(C(=O)OCC)c(=O)[nH]c2ccccc12	1	u	-14%	13µM*	-10%
Cc1cnc(C)c(Nc2nc(C(N)Cc3ccc(C(F)(F)F)cc3)cs2)n1 (configuration not stated)	u	12µM*	16µM*	12µM*	u
C[C@H]1CCC/C=C/[C@@H]2C[C@H](O)C[C@H]2[C@@H](O)/C=C/C(=O)O1	-54*	0.18µM*	0.15µM*	0.58µM*	u
CN(c1ccccc1)S(=O)(=O)c1cccc(C(=O)N2CCN(c3ccccn3)CC2)c1	-12	18µM*	0%	16µM*	-6%
Cc1ccccc1CS(=O)(=O)Cc1ccc(C(=O)N2CCC3(CC2)OCCO3)o1	9	1%	13%	-10%	12%
CC1CN1P(=O)(Oc1ccccc1)N1CC1C (configuration not stated)	16	-29%	6%	-11%	8%
Cc1c(N=Nc2c(O)n(Cc3ccccc3)c(=O)[nH]c2=O)c(=O)n(-c2ccccc2)n1C	21	16µM*	u	12µM*	-14%
CN(C)C(=O)CCSC(SCCC(=O)O)c1cccc(/C=C/c2ccc3ccc(Cl)cc3n2)c1 (configuration not stated)	x	u	x	17µM*	x
O=C1NC(=O)C(CCc2ccncc2)(CCc2ccccn2)C(=O)N1c1ccc(Br)cc1 (configuration not stated)	24	10µM*	-22%	9.2µM*	-11%
COc1ccc(N2C(=O)NC(=O)/C(=C\c3ccccc3[N+](=O)[O-])C2=O)cc1	6	-19%	-5%	-11%	2%
COc1cc(C2c3cc4c(cc3CC3COC(=O)C32)OCO4)cc(OC)c1O (configuration not stated)	26	0.052µM*	u	0.29µM*	u
O=[N+]([O-])c1cccc(CN2CCN(Cc3ccc(Br)cc3)CC2)c1	-25	u	-27%	-29%	-22%
CCCCn1c(O)c(C=Nc2c(C)n(C)n(-c3ccccc3)c2=O)c(=O)[nH]c1=O	13	0%	7%	-2%	8%
CCOC(=O)[C@]12Cc3cc(Cl)ccc3[C@H]1N(C1CCCCC1)C(=O)c1ccccc12	-114*	2.3µM*	2.3µM*	2.3µM*	2.3µM*
O=S(=O)(NCC(c1cccnc1)N1CCN(c2ccc(F)cc2)CC1)c1ccccc1 (configuration not stated)	9	12µM*	-6%	21µM*	3%
OC[C@H]1O[C@@H](n2cnc3cc(Cl)c(Cl)cc32)[C@H](O)[C@@H]1O	-70*	u	u	15µM*	u
